Legend:
Assay in all cases: DAPPL (digital affinity profiling via proximity ligation, sequencing); 10 mM Tris-HCl pH 7.5, 50 mM NaCl, 1 mM DTT, 4% glycerol, room temperature, 30 min; GST-TFs on glutathione beads, 16-mer random dsDNA library, 0.1% formaldehyde crosslink after washing; high values mean tight binding
Conditions in all cases: protein: recombinant; tags: N-terminal GST; dsDNA, one strand shown
[1] = target: T1, FLI1 (Homo sapiens, UniProt Q01543 1-452)
T1 sequence: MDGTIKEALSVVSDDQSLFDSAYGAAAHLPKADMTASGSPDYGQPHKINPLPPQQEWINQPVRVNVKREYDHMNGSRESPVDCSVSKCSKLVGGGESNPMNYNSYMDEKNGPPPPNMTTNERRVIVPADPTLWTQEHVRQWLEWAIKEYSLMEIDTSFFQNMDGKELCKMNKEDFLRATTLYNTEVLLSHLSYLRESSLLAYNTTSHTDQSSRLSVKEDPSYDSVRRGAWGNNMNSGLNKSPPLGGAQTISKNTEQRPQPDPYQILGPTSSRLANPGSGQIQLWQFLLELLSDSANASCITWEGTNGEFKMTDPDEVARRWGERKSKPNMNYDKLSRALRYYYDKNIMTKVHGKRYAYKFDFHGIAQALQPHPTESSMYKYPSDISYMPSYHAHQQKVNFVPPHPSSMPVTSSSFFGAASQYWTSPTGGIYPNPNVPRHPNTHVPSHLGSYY
Procedure, shortened: (§1)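 Human transcription factors carrying a GST fusion were produced in yeast, bound to glutathione beads, tagged with DNA barcodes and pooled together with a tag-only sample. Each pool was held with 200 nmole of a random double-stranded 16-mer DNA library in Tris/NaCl/DTT/glycerol buffer for 30 min at room temperature, then washed, crosslinked in 0.1% formaldehyde, proximity-ligated with BsaI/T4 ligase (1 h, 37 °C), PCR-amplified and sequenced on an Illumina NextSeq500. Binding signal is the read frequency of each hexamer for a given factor divided by its frequency in the tag-only sample.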

[2] = target: T2, ELK1 (Homo sapiens, UniProt P19419 1-428)
T2 sequence: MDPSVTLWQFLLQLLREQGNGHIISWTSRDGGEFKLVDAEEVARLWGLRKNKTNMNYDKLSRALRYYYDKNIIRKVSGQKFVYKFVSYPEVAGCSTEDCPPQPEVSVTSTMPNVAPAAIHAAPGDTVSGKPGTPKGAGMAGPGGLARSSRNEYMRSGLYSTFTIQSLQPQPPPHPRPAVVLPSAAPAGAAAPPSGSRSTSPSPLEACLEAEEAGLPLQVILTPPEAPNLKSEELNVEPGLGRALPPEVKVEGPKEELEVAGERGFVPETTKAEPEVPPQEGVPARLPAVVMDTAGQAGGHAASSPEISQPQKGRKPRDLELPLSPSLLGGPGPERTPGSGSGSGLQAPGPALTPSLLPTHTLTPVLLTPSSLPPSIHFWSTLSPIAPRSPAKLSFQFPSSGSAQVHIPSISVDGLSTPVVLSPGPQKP
Procedure, shortened: as §1

[3] = target: T3, GABPA (Homo sapiens, UniProt Q06546 1-454)
T3 sequence: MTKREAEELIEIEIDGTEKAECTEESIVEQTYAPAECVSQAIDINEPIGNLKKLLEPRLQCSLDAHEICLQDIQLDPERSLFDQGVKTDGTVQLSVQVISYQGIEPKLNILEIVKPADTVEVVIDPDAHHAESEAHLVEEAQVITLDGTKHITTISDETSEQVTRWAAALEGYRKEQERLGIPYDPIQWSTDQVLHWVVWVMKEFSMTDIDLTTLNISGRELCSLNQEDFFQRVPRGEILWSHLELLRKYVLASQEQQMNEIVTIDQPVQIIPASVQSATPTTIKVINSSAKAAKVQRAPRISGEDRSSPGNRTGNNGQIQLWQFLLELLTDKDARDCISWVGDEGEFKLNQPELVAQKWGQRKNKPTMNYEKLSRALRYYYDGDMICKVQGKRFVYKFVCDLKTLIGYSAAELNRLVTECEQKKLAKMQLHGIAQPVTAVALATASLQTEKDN
Procedure, shortened: as §1

[4] = target: T4, ERG (Homo sapiens, UniProt P11308 1-479)
T4 sequence: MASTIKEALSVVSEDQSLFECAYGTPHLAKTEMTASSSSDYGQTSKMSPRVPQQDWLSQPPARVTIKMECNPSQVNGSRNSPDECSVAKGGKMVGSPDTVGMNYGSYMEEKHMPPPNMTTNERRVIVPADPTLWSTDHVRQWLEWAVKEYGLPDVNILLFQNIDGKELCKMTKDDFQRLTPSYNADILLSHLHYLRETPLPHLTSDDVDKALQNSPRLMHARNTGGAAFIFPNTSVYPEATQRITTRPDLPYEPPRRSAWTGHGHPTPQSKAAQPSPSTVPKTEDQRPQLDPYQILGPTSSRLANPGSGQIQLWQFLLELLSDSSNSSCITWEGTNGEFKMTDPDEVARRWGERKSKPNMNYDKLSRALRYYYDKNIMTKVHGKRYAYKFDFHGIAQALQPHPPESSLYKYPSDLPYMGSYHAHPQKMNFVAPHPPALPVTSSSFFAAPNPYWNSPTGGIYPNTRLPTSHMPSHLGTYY
Procedure, shortened: as §1

[5] = target: ELF1 (Homo sapiens, UniProt P32519 1-619)
ELF1, sequence (P32519 whole entry): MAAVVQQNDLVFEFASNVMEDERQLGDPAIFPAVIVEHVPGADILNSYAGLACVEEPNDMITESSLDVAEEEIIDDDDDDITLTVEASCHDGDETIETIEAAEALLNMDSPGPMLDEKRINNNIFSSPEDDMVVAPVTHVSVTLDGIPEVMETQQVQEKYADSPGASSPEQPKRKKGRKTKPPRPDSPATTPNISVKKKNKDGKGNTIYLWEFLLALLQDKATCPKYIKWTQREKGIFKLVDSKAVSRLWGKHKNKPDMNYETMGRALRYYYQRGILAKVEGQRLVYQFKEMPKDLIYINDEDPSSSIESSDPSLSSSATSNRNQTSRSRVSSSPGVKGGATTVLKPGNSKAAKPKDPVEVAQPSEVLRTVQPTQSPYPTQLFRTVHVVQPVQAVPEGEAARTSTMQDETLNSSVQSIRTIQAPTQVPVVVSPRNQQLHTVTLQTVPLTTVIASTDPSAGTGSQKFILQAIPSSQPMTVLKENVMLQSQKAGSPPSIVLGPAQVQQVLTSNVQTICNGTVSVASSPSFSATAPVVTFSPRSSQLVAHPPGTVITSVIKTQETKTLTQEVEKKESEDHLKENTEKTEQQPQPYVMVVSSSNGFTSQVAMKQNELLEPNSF
Procedure, shortened: as §1

[6] = target: T5, EHF (Homo sapiens, UniProt Q9NZC4 1-300)
T5 sequence: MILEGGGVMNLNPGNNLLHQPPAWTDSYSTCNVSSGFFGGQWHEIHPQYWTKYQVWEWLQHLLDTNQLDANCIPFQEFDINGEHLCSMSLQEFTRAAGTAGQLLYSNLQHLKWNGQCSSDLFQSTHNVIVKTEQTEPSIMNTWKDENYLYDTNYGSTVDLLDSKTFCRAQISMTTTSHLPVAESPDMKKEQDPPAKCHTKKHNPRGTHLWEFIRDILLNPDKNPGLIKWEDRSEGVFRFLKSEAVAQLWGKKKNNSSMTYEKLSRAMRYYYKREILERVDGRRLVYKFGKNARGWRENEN
Procedure, shortened: as §1

[7] = target: SPI1 (Homo sapiens, UniProt P17947 1-270)
Procedure, shortened: as §1

[8] = target: T6, ELK3 (Homo sapiens, UniProt P41970 1-407)
T6 sequence: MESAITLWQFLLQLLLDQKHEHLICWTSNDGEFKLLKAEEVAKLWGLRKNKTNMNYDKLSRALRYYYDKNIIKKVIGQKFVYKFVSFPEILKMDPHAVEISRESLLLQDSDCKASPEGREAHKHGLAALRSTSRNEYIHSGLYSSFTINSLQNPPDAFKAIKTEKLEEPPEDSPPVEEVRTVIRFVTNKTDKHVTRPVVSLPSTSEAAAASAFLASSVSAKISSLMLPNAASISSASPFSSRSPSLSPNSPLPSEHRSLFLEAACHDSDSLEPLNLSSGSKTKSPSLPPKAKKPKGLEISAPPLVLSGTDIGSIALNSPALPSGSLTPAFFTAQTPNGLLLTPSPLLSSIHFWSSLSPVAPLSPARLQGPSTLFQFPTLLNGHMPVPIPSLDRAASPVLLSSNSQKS
Procedure, shortened: as §1

CCATGC was tested. Which binding signal [1] did it give?
Its binding signal is 1.04 fold enrichment (6-mer frequency, TF over GST control).

And the binding signal [2]?
Its binding signal is 1.1 fold enrichment (6-mer frequency, TF over GST control).

And the binding signal [3]?
Its binding signal is 1.09 fold enrichment (6-mer frequency, TF over GST control).

What about the binding signal [4] of the same sequence?
Its binding signal is 1.09 fold enrichment (6-mer frequency, TF over GST control).

What about the binding signal [5] of the same sequence?
The binding signal was 1.13 fold enrichment (6-mer frequency, TF over GST control).

What about the binding signal [6] of the same sequence?
The binding signal was 1.15 fold enrichment (6-mer frequency, TF over GST control).

What about the binding signal [7] of the same sequence?
The binding signal was 1.01 fold enrichment (6-mer frequency, TF over GST control).

What about the binding signal [8] of the same sequence?
The binding signal was 1.04 fold enrichment (6-mer frequency, TF over GST control).
